Experimental findings from PubChem BioAssay AID504834 (National Center for Advancing Translational Sciences (NCATS), 2011) are described below.

Structures are written as SMILES. In all, about 320,000 compounds went through this assay and about 22,000 (6.9%) were called active. Roughly 27% stayed inconclusive and do not appear here. The call rests on the fitted dose curve; in most records, active means well fitted inhibition curve with a large enough effect; inconclusive means small, poorly fitted or top-dose-only effect, or another doubt; inactive means no such curve, though single readings can be large or run the other way. The list comes from a sample in which actives are over-represented; it also holds similar structures and randomly drawn compounds. Entries that show only a call come without a potency.
Potency means the concentration at half of the fitted maximal effect.

The nature of the experiment: Primary qHTS for delayed death inhibitors of the malarial parasite plastid, 96 hour incubation. The settings on record: P. falciparum luciferase reporter growth; series mostly up to 28.7 µM. A digest of the protocol:
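Compounds incubated with erythrocytes infected by luciferase-expressing P. falciparum (2% hematocrit, 0.05% parasitemia final) for 96 hours, 37 C in 5% CO2. Growth inhibition scored as decreased luciferase luminescence.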
(In general: qHTS replaces the single test concentration by a dilution series.)
Regarding `Fc1cccc(Cl)c1COc1ccc(-c2nnco2)cc1`, the Potency entry is “inactive”. For the molecule `Cc1ccc(/C=C/C(=O)OCC(=O)NCc2ccc(Cl)cc2)o1`, the Potency result is “inactive”. The same measure for `Cc1nc2ccc(S(=O)(=O)NCC(=O)O)cc2s1`: 16.5 µM (active); for `O=C(Cc1nc2ccccc2[nH]c1=O)c1ccc(Cl)cc1`: “inactive”; for `CCc1nnc(NC(=O)CSc2nc3c(c(=O)n2-c2ccccc2OC)SCC3)s1`: 8.28 µM (active). As for `COc1ccc([N+](=O)[O-])cc1NCC(=O)c1ccc(C)cc1`, the Potency result was “inactive”. Regarding `CN(CC(=O)Nc1ccc(F)cc1)C(=O)c1ccc(-c2ccc(Cl)cc2)o1`, the Potency was 2.33 µM (active).

Turning to `CSc1ccccc1NC(=O)c1cnc2sc(C)cn2c1=O`, the Potency entry was “inactive”. The same measure for `COc1ccc(N2CCN(C(=O)C3CCN(C(=O)c4ccccc4Cl)CC3)CC2)cc1`: “inactive”; for `Cc1nn(-c2ccccc2)c(C)c1NC(=O)CCl`: 3.7 µM (active); for `COc1ccccc1CCCNC(=O)C1CCC(=O)N(CCN2CCOCC2)C1` (stereo unspecified): “inactive”. The same measure for `Cc1c(C)c(C)c(S(=O)(=O)N2CCC3(CC2)OCCO3)c(C)c1C`: “inactive”; for `O=C(NCc1ccco1)/C(=C/c1cccc([N+](=O)[O-])c1)NC(=O)c1ccco1`: “inactive”; for `CCOC(=O)c1sc(NC(=O)CSc2ncccn2)c(C#N)c1C`: “inactive”. As to `O=C(COC(=O)CCc1ccc(S(=O)(=O)N2CCOCC2)cc1)Nc1cccc(Cl)c1`, the Potency result was “inactive”. Consider `O=C(O)c1ccc(/C=C2\SC(=S)N(NC(=O)c3ccc(Br)cc3)C2=O)cc1`, for which the Potency entry is “inactive”. The same measure for `CC(C)(C)OC(=O)N/N=C/c1cn(-c2ccccc2)nc1-c1cccnc1`: 2.33 µM (active); for `Cc1ccc(S(=O)(=O)NCCC(=O)NNC(=O)C2COc3ccccc3O2)cc1` (stereo unspecified): “inactive”. The same measure for `O=C(CN1C(=O)NC2(CCCCC2)C1=O)N1CCN(C(=O)c2cccs2)CC1`: “inactive”; for `COc1ccc(N2CCN(C(=O)Cn3cnc4sc(C)c(S(=O)(=O)N5CCOCC5)c4c3=O)CC2)cc1`: “inactive”; for `CCOc1ccc(S(=O)(=O)NCc2ccc3c(c2)OCO3)cc1C`: “inactive”. The same measure for `c1ccc(-c2nccc(-c3ccc(-n4cnc5ccccc54)cc3)n2)nc1`: 4.15 µM (active); for `Cc1ccc(S(=O)(=O)Nc2nc(CN3CCOCC3)nc3sc(C)c(C)c23)cc1`: “inactive”; for `O=C1CN(C(=O)COC(=O)c2cnc(Cl)c(Cl)c2)c2ccccc2N1`: “inactive”.

For the molecule `O=c1c2ccccc2c(-c2ccccc2)nn1Cc1ccccc1`, the Potency result was “inactive”. In the case of `Cc1csc(NC(=O)C2CCN(S(=O)(=O)c3ccccc3)CC2)n1`, the Potency entry was “inactive”. The same measure for `CCN1CCN(CC(=O)Nc2sc3c(c2C#N)CCC3)CC1`: “inactive”; for `O=C(NCCCNC(=O)c1ccccc1Cl)c1cnccn1`: “inactive”; for `CC(=O)c1ccc(S(=O)(=O)N2CCN(C(=O)/C=C/c3ccc4ccccc4n3)CC2)cc1`: 5.22 µM (active). Regarding `COc1ccc(NC(=O)COC(=O)c2n[nH]c3ccccc23)c(OC)c1`, the Potency result is “inactive”. Consider `Cc1ccc(C(=O)NC2CCN(C(=O)Nc3ccccc3Cl)CC2)cc1`, for which the Potency result is “inactive”.

Turning to `Cn1c(-c2sc3cc(C(F)(F)F)cnc3c2-c2ccccc2)n[nH]c1=S`, the Potency result is “inactive”.

For the molecule `COc1cc(NC(=O)CSC(=S)N2CCCC2)c(OC)cc1Cl`, the Potency result is “inactive”. For the molecule `O=C(c1cc(=O)c2ccccc2o1)N1CCN(c2ccccc2)CC1`, the Potency entry is “inactive”. The same measure for `CC12C(=O)N(c3ccccc3)C(=O)C1C(c1ccccc1)N1CCCN12` (stereo unspecified): “inactive”. The same measure for `O=C(NCc1ccccc1CN1CCCC1)c1cccc(S(=O)(=O)Nc2ccc(F)cc2)c1`: 10.4 µM (active). The same measure for `CN(Cc1cccs1)C(=O)CN1C(=O)c2ccccc2S1(=O)=O`: “inactive”; for `CCCn1c2ccccc2c2cnn(CC(=O)NCCCN3CCCCC3CC)c(=O)c21` (stereo unspecified): “inactive”; for `O=C(NC1CC1)C(Cc1ccccc1)NS(=O)(=O)c1ccccc1F` (stereo unspecified): “inactive”. Take `CN(CC(=O)Nc1c(Cl)cccc1Cl)C(=O)CNC(=O)C1CCCCC1`: the Potency result is “inactive”. The same measure for `CCCCn1c(-c2cccc(C)c2)nc2cc3[nH]c(=O)c(C(C)C)nc3cc21`: 4.15 µM (active). The same measure for `CCCCOC(=O)Nc1nnc(CC(=O)NCc2ccccc2)s1`: “inactive”. On to `Cc1cc(C)c2nc(N(CCN(C)C)C(=O)/C=C/c3cccs3)sc2c1`, for which the Potency is 6.57 µM (active).

With `O=C(CSc1ncnc2c1oc1ccccc12)NC1CCCC1`, the Potency entry was “inactive”. The same measure for `CCOCCCNC(=O)C1(O)c2cc(Br)ccc2NC(=O)N1c1ccc(C)c(C)c1` (stereo unspecified): “inactive”; for `COc1cc(OC)cc(C(=O)NCCCn2ccnc2)c1`: “inactive”; for `Nc1c(C(=O)Nc2ccc3c(c2)OCCO3)nnn1Cc1ccccc1`: “inactive”. The same measure for `Cc1cc(-n2cnc(-c3cn(C)nc3C)n2)no1`: “inactive”; for `CCN1CCN(C(c2cccnc2)c2cc(Cl)c3cccnc3c2O)CC1` (stereo unspecified): 10.4 µM (active); for `O=C(O)c1ccc(NC(=O)c2ccc(COc3ccc(Cl)cc3)o2)cc1`: “inactive”. The same measure for `CC1C(=O)N2CCCc3cc(S(=O)(=O)NCc4ccc(F)cc4)cc1c32` (stereo unspecified): “inactive”; for `CCOc1cc(N2CCOCC2)c(OCC)cc1NC(=O)COc1cccc(Cl)c1`: “inactive”.

Regarding `COc1ccc(S(=O)(=O)NC(C)c2ccccc2)cc1C(=O)N1CCCCC1` (stereo unspecified), the Potency result was “inactive”.

`CC(=O)Nc1cccc(NC(=O)c2ccc3c(c2)CCN3S(C)(=O)=O)c1`: the Potency result is “inactive”. Consider `O=C(NCc1ccco1)C1CCCN1S(=O)(=O)c1ccccc1C(F)(F)F` (stereo unspecified), for which the Potency result is “inactive”. For the molecule `O=C(NC(=S)Nc1ccc(Cl)c(C(=O)O)c1)c1cncc(Br)c1`, the Potency entry was “inactive”. Turning to `CCOC(=O)[C@H]1[C@H]2COc3cc(OC)ccc3[C@@H]2N2C(=O)N(c3ccc(Br)cc3)C(=O)[C@@]12C`, the Potency is 11.7 µM (active).

For `CC(C)=CC(=O)Nc1nnc(-c2ccc(F)cc2)s1`, the Potency entry is “inactive”. Take `COc1cc(CNCc2ccc3c(c2)OCO3)c([N+](=O)[O-])cc1OC`: the Potency result was “inactive”.

Turning to `Cc1cnc(CN(C)C(=O)C2CCC(=O)N(CCc3cccc(F)c3)C2)[nH]1` (stereo unspecified), the Potency entry is “inactive”.

As for `C/C=C(\C)C(=O)N1CC2(CC(c3cccc(NC(=O)CCCCC)c3)=NO2)C[C@@H]1C(N)=O` (stereo partly specified), the Potency result was “inactive”. For the molecule `O=C(/C=C/c1cccc(F)c1)NC1CC1`, the Potency entry is “inactive”.

Regarding `COc1ccc(CN2CCN(c3ccccc3F)CC2)c(OC)c1`, the Potency entry is “inactive”. The same measure for `CC(=O)c1cccc(NC(=O)C2CCCN(S(=O)(=O)c3cccc4nonc34)C2)c1` (stereo unspecified): “inactive”.

With `Cc1ccc(Nc2nc(-c3sc(NC(=O)c4ccccc4)nc3C)cs2)cc1`, the Potency was 13.1 µM (active). The same measure for `Brc1ccccc1C1Nc2cccc3cccc(c23)N1`: “inactive”; for `CC(NC(=O)c1ccccc1F)c1cccc2ccccc12` (stereo unspecified): “inactive”. Regarding `Cc1ccc(Sc2cc(C(=O)c3ccccc3C(=O)O)ccc2[N+](=O)[O-])cc1`, the Potency entry is “inactive”. The same measure for `COc1cccc(CC2(CO)CCCN(CC3=Cc4cc(OC)ccc4OC3)C2)c1` (stereo unspecified): “inactive”; for `CC(C)NC(=O)CSc1nnc(COc2ccccc2Cl)o1`: “inactive”; for `CCOC(=O)c1cc(C(=O)Nc2ccc(S(=O)(=O)Nc3ccc(OC)cc3)cc2)nn1C`: 11.7 µM (active).

For the molecule `COc1ccc(N2CCN(C(=O)c3cccs3)CC2)cc1`, the Potency is 13.1 µM (active). As for `COc1ccc(-n2ncc3c2CC(C)(C)CC3NC(=O)CCc2c(C)noc2C)cc1` (stereo unspecified), the Potency entry was “inactive”. The same measure for `Cc1cccc(N(Cc2ccccc2)C(=O)c2cc(S(=O)(=O)N3CCOCC3)ccc2F)c1`: 11.7 µM (active); for `Cc1ccc(NC(=O)CN(C)C(=O)COC(=O)C(C)(C)Oc2ccc(Cl)cc2)cc1`: “inactive”.

Regarding `O=C(Nc1ccc2c(c1)OCCO2)C1CCCN(c2ncccn2)C1` (stereo unspecified), the Potency result was “inactive”.

In the case of `C[C@H](NC(=O)[C@@H]1Cc2ccccc2CN1C(=O)OC(C)(C)C)C(=O)NC1CCCC1`, the Potency entry is “inactive”. The same measure for `COc1ccc(CC(=O)N/N=C/c2cc([N+](=O)[O-])cc(Br)c2O)cc1`: “inactive”; for `CCc1nn(CCCC(=O)Nc2ccc(C)c(C)c2)c(=O)c2cc3occc3n12`: “inactive”. The same measure for `O=C(CN1CCCCC1)Nc1ccccc1Cl`: “inactive”; for `O=C(Nc1ccc(C(=O)O)cc1)/C(=C\c1ccccc1)NC(=O)c1ccc(Br)cc1`: “inactive”. Take `Cn1nc(C(F)(F)F)cc1-c1ccc(/C=C(\C#N)C(=O)c2cccc(C(F)(F)F)c2)s1`: the Potency result was “inactive”. The same measure for `C[N+](C)(C)CCNC(=O)c1c(O)c2c([nH]c1=O)CCCC2`: “inactive”; for `O=C(c1cccc(N2CCCC2=O)c1)N1CCOCC1`: 6.57 µM (active); for `O=C1N[C@@H](Cc2ccccc2)C(=O)N2[C@H]1C[C@]1(Br)c3ccccc3N(S(=O)(=O)c3ccccc3)[C@H]21`: “inactive”. Consider `Cc1cc(=O)oc2c(C(=O)c3ccccc3)c(OCC(N)=O)ccc12`, for which the Potency entry is “inactive”. The same measure for `COc1cccc(NC(=O)N2CCC(NC(=O)C(Cc3cccc(C)c3)NC(C)=O)CC2)c1` (stereo unspecified): “inactive”; for `CCOC(=O)N1CCN(S(=O)(=O)c2ccc(OC)cc2)CC1`: “inactive”. The same measure for `O=S(=O)(Nc1cccc(-n2cnnn2)c1)c1cnc(Cl)c(Cl)c1`: “inactive”; for `O=C(NNS(=O)(=O)c1ccccc1C(F)(F)F)c1cc2ncc(C(F)(F)F)cc2s1`: “inactive”. The same measure for `CCCCNC(=O)c1ccc(-n2c(=S)[nH]c3ccccc3c2=O)cc1`: “inactive”; for `COc1cccc(OC)c1C(=O)N1CCN(Cc2cccnc2)CC1`: “inactive”.

On to `CCCCCn1c(SCCC(C)C)nc2c1c(=O)[nH]c(=O)n2C`, for which the Potency is 13.1 µM (active). The same measure for `Cc1onc(NC(=O)c2ccc([N+](=O)[O-])o2)c1Br`: 5.86 µM (active); for `C=CCSc1nc2c(c(=O)[nH]c(=O)n2C)n1Cc1ccccc1`: “inactive”; for `COc1ccc(C2NC(=O)c3ccccc3N2)cc1` (stereo unspecified): “inactive”.

Turning to `COC(=O)/C(NC(C)=O)=C(\C)c1ccc(Cl)cc1`, the Potency entry is “inactive”. The same measure for `O=C(NCc1ccccc1)C(c1ccco1)N(C(=O)c1csnn1)c1ccccc1F` (stereo unspecified): “inactive”. The same measure for `NS(=O)(=O)c1cc(C(=O)OCC(=O)NNC(=O)c2ccccc2)ccc1Cl`: “inactive”; for `COc1ccc(CCNC(=O)CN2C(=O)COc3ccc(S(=O)(=O)N4CCCC4)cc32)cc1OC`: “inactive”; for `CCOc1ccc(NS(=O)(=O)c2ccc(C(=O)NCC(c3ccccc3OC)N3CCCC3)cc2)cc1` (stereo unspecified): 14.7 µM (active).
